# Bioassay records (PubChem BioAssay)
# GRK2 inh – human GRK2 inhibition via aptamer displacement | P25098 | bead flow cytometry, FAM-aptamer displacement from GRK2 | inhibition of aptamer binding, % at 10 µM | 330,000 compounds, 0.59% hits | AID 488847;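 active = inhibition of aptamer binding above 40%, roughly 3 SD of noise, on plates passing a quality check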;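 also: median bead fluorescence of bound FAM aptamer so fluorescent compounds give negative values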
# Neddylation inh – inhibitors of human cullin neddylation | TR-FRET cullin neddylation, biochemical | inhibition, % at 25 µM | 360,000 compounds, 0.58% hits | P61081+Q13564; in the data active = inhibition above about 36%
# HDAC3 inhib – blocks human histone deacetylase 3. O15379. recombinant HDAC3, fluorogenic peptide/trypsin coupled, fluorescence. inhibition, % at 8.3 µM. 320,000 compounds, 0.15% hits; in the data active = inhibition above about 26%, passing the limit was not always enough
# H9c2 protect – modulators protecting cardiomyocytes from myocardial damage. 360,000 compounds, 0.63% hits. AID 588492. protection from H2O2 cell death, % at 20 µM. H9c2 cardiomyocytes, H2O2 injury protection, ATPLite, 2 h;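 active = compounds giving at least 50% protection of heart cells from peroxide-induced death in the single-dose screen, raw or plate-pattern-corrected value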
# Neddyl conf – cullin neddylation inhibition, confirmation | 1,800 compounds, 13% hits | AID 652217 | TR-FRET cullin neddylation biochemical assay | shares compounds with Neddylation inh | calls only at 25 µM; in the data active = inhibition above about 40%;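 also: neddylation substrate is the cullin 1 ring ligase complex with SKP2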
# A number is an active result; - = inactive; . = not tested or not shown; + = active, no number. Most compounds without a hit are left out; they make up all but 1.8% or so of the library.
SMILES,GRK2 inh,Neddylation inh,HDAC3 inhib,H9c2 protect,Neddyl conf
COc1ccc(NC(=O)c2cccnn2)cc1,-,-,-,-,.
CCN1C(=O)c2cccc3c(S(=O)(=O)NCc4ccco4)ccc1c23,-,51,-,-,-
COc1ccc(Nc2c(-c3ccc(F)cc3)nc3nc(C)cc(C)n23)cc1,.,-,.,.,.
Cc1ccc(NS(=O)(=O)c2cccc(C(=O)N/N=C/c3ccc4c(c3)OCCO4)c2)c(C)c1,-,49,-,-,-
CN(CC(=O)Nc1cccc(F)c1)C(=O)c1cc(-c2ccco2)nc2ccccc12,-,42.3,-,-,.
NC(=O)c1ccccc1NS(=O)(=O)c1ccc2c(c1)OCCO2,-,.,-,-,.
O=c1ccc(/C=C/c2ccccc2)nn1Cc1ccccc1,-,49.3,-,-,-
Cc1ccnc(NC(c2ccccc2)c2ccc3cccnc3c2O)c1 (stereo unspecified),.,-,.,-,.
CN(C)c1oc(-c2ccccc2Cl)nc1C#N,-,40.7,-,-,-
COc1ccccc1NC(=S)N1CCC(c2nc3cc(C)c(C)cc3[nH]2)CC1,-,-,-,-,.
CCn1c(=O)c(-c2ccccc2)c(O)c2ccccc21,-,41,-,-,+
O=C(Nc1ccccc1)c1cccc(C(=O)Nc2ccccc2)n1,-,51.2,.,-,-
Cc1ccc(/C=N/NC(=O)c2ccoc2C)o1,-,-,-,-,.
Cc1ccc(-c2[nH]c3ccccc3c2SCCN)cc1,-,46.3,.,-,-
COc1ccc(C(=O)Cn2c(=O)c(CCC(=O)O)nn3c4ccccc4nc23)cc1OC,-,39,-,-,+
COc1ccc(/C(N)=N/OC(=O)c2ccco2)cc1OC,-,-,-,-,.
Cc1ccc(C(=O)CC(=O)c2ccc(C)cc2O)cc1,-,-,-,-,.
CCCCCCCC(=O)N/N=C(\C)c1ccc(O)cc1O,-,42,-,-,-
COc1ccc2[nH]c(C(=O)O)c(NS(=O)(=O)c3ccc(C)c(C)c3)c2c1,-,40,-,-,-
O=C(c1n[nH]c2ccccc12)N1CCN(S(=O)(=O)c2ccccc2)CC1,-,-,-,-,.
Cn1c(=O)c2[nH]c(C=Cc3ccc4c(c3)OCO4)nc2n(C)c1=O,.,-,.,-,.
COCCCNC(=O)/C(C#N)=C/c1c(N2CCN(c3ccccc3)CC2)nc2ccccn2c1=O,-,62.4,-,-,+
Cc1cc(-c2nn(-c3ccccc3)cc2/C=C2\SC(N)=NC2=O)ccc1OC(C)C,-,48,-,-,-
O=C(/C(=N/N=C/c1ccc(O)c(O)c1)c1ccccc1)c1ccccc1,-,-,-,-,.
COc1ccc(CNC(=O)[C@H](C)NC(=O)[C@@H]2Cc3ccccc3CN2)cc1,-,-,-,-,.
SMILES,GRK2 inh,Neddylation inh,HDAC3 inhib,H9c2 protect,Neddyl conf
COc1ccccc1NS(=O)(=O)c1cccc(C(=O)N/N=C/c2ccc(N3CCOCC3)cc2)c1,-,41,-,-,-
CCOC(=O)c1cc(NCc2cccs2)ccc1N1CCOCC1,-,45.9,-,-,-
CCc1c(C)nc2ncnn2c1N1CCC(C(=O)NCc2cccs2)CC1,-,-,-,-,.
CC1(C)Cc2c(c(N3CCOCC3)nc3sc(-c4ccc(C(=O)O)o4)c(N)c23)CO1,-,.,-,-,.
O=C(COC(=O)Cc1ccccc1F)Nc1cccc(F)c1,-,-,-,-,.
Nc1cc(OC(=O)c2ccc(F)cc2)nn1S(=O)(=O)c1ccc(F)cc1,-,-,60,-,.
COc1cccc(-c2cnc3c(NC(C)=O)cc(-c4cccc(C(=O)NCCO)c4)cn23)c1,.,-,.,-,.
Cc1ccc(C(=O)N/N=C/c2ccc(N3CCOCC3)cc2)c(C)c1,-,41,-,-,-
CN(C)c1ccc(-c2[nH][nH]c(=O)c2NC(=O)c2ccccn2)cc1,.,45,.,-,-
COc1ccc(C(=O)Nn2cnnc2)cc1OC,-,-,-,-,.
O=C(Cc1n[nH]c(=O)c2ccccc12)OCC(=O)c1ccc(F)c(F)c1,-,-,-,-,.
N#Cc1c(F)cccc1N1CCOCC1,-,42,-,-,-
COc1ccc(OC)c(S(=O)(=O)N/N=C(/C)c2ccc3c(c2)OCO3)c1,-,-,-,-,.
COc1cc(C(=O)NC2CCN(C)CC2)ccc1Nc1ncc2c(n1)N(Cc1ccccc1)CCC(=O)N2C,.,-,.,-,.
COc1ccc(-n2cc(CNCc3cccnc3)c(-c3cccc(F)c3)n2)cc1,-,48.3,-,-,+
